Results as given in PubChem BioAssay.
Active and inactive are the calls of the source. Unless noted, no rule for the calls is given here.

What was measured:
[1] = compound effects on lung adenocarcinoma cell viability – A549, calcein-AM fluorescence, 48 h, basal, profiling panel (AID 1162); details: higher = more signal; also: test concentration not given here
[2] = compound effects on differentiated 3T3-L1 adipocyte viability – cell-based, 3T3-L1 adipocytes, calcein-AM fluorescence, 48 h, basal, profiling panel (AID 1163); details: 3T3-L1 adipocytes viability, higher = more signal; also: test concentration not given here
[3] = compound effects on hepatocellular carcinoma cell viability – HepG2, calcein-AM fluorescence, 48 h, basal, profiling panel (AID 1164); details: higher = more signal; also: test concentration not given here
[4] = compound effects on multiple myeloma cell viability – MM1S, calcein-AM fluorescence, 48 h, basal, profiling panel (AID 1165); details: higher = more signal;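 also: viability of MM1S multiple myeloma cells under basal unstimulated conditions; test concentration not given here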
[5] = calcein-AM signal in unstimulated myeloma cells – cell-based, calcein-AM fluorescence, 48 h, PK04 Diversity Set, profiling panel (AID 1166); details: RPMI8226 myeloma viability, higher = more signal;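 also: cells grown under basal conditions without added stimulus; test concentration not given here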
[6] = JC-1 mitochondrial signal, unstimulated HepG2 cells – cell-based, JC-1 fluorescence, 24 h, 100 nL compound, profiling panel (AID 1167); details: HepG2 mitochondrial potential, higher = more signal; also: test concentration not given here
[7] = JC-1 mitochondrial signal, unstimulated adipocytes – cell-based, JC-1 fluorescence, 3T3-L1 adipocytes, 24 h, 100 nL compound, profiling panel (AID 1168); details: JC-1 mitochondrial fluorescence, higher = more signal, called active from +8 up or from −8 down; also: test concentration not given here
[8] = JC-1 mitochondrial signal, unstimulated myeloma cells – cell-based, JC-1 fluorescence, RPMI8226, 24 h, 100 nL compound, profiling panel (AID 1169); details: JC-1 mitochondrial potential fluorescence, higher = more signal; also: test concentration not given here
[9] = JC-1 mitochondrial signal, unstimulated MM1S myeloma – cell-based, JC-1 fluorescence, 24 h, 100 nL compound, profiling panel (AID 1170); details: MM1S mitochondrial potential, higher = more signal; also: test concentration not given here
[10] = resazurin metabolic signal in A549 cells – cell-based, resazurin fluorescence, 24 h, PK04 Diversity Set, profiling panel (AID 1171); details: A549 viability, higher = more signal, called active from +8 up or from −8 down; also: test concentration not given here
[11] = resazurin metabolic signal in HepG2 cells – cell-based, resazurin fluorescence, 24 h, PK04 Diversity Set, profiling panel (AID 1172); details: HepG2 viability, higher = more signal; also: test concentration not given here
[12] = budding yeast growth changes without added modifier – OD600, strain BY4716, 24 h, basal condition, primary screen (AID 1173); details: S. cerevisiae BY4716 growth, OD600, 24 h; higher = more signal, called active from +8 up or from −8 down
[13] = viability profiling in MM1S myeloma cells – cell-based, resazurin fluorescence, basal, 24 h, PK04 Diversity Set, profiling panel (AID 1174); details: higher = more signal, called active from +8 up or from −8 down; also: test concentration not given here
[14] = biological target: Dihydroorotate dehydrogenase (quinone), mitochondrial (Plasmodium falciparum (isolate 3D7)) (UniProt Q08210); experiment: inhibition of P. falciparum DHODH – biochemical, C-terminal His tag, absorbance 600 nm, primary screen (AID 1175); details: PfDHODH enzyme, DCIP absorbance 600 nm; higher = more signal, called active from +8 up or from −8 down;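 also: recombinant parasite enzyme with a five histidine tag at its C terminus; test concentration not given here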
Chain of Dihydroorotate dehydrogenase (quinone), mitochondrial (Plasmodium falciparum (isolate 3D7)) (Q08210 whole entry, looked up): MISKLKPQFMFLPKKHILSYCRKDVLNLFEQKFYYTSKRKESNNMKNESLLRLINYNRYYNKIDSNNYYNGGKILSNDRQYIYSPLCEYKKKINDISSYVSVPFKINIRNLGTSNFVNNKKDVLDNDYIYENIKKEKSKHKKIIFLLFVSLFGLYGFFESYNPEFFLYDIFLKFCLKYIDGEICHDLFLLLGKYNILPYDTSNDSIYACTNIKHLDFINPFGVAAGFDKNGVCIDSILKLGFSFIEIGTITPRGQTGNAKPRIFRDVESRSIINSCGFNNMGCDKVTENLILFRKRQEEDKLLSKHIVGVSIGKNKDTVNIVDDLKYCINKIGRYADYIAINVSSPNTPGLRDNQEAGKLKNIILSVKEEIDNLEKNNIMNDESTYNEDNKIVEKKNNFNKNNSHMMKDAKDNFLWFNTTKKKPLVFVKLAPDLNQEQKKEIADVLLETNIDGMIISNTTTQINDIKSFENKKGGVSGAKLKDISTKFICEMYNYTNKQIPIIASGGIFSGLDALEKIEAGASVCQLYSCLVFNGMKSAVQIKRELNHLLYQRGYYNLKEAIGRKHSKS

[15] = inhibition of PAO1 biofilm formation – strain PAO1, LB-PBS medium, absorbance 600 nm, primary screen (AID 1176); also: test concentration not given here; details: P. aeruginosa PAO1 growth/biofilm, A600, 12 h; higher = more signal
[16] = growth modulation of vineyard yeast isolate – strain RM11-1a, OD600, basal, 24 h, primary screen (AID 1177);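 also: cultures grown under basal conditions with no added stressor; test concentration not given here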; details: S. cerevisiae RM11-1a growth, OD600, 24 h; higher = more signal, called active from +8 up or from −8 down
[17] = growth of efflux-deficient E. coli DRC39 – strain DRC39, OD650, 24 h, E. coli filamentation inducers, primary screen (AID 1178);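 also: growth measured as culture turbidity by optical density at 650 nm; test concentration not given here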; details: E. coli DRC39 acrAB, higher = more signal, called active from +8 up or from −8 down
[18] = growth of efflux-deficient E. coli DRC39 – strain DRC39, OD650, 48 h, E. coli filamentation inducers, primary screen (AID 1179);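 also: screen aims at cell division blockers that make cells filament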; details: E. coli DRC39 delta-acrAB growth, higher = more signal, called active from +8 up or from −8 down
[19] = viability profiling in RPMI8226 myeloma cells – cell-based, resazurin fluorescence, basal, 24 h, PK04 Diversity Set, profiling panel (AID 1180); details: higher = more signal;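 also: RPMI8826 multiple myeloma cell line at 5000 cells per well; test concentration not given here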
[20] = biological target: E3 ubiquitin-protein ligase XIAP (Homo sapiens) (UniProt P98170); experiment: small molecules binding XIAP protein – biophysical, small-molecule microarray, fluorescence 635 nm, primary screen (AID 1181); details: higher = more signal;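 also: score merges 667 nm emission and signal to noise over triplicate slides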
Chain of E3 ubiquitin-protein ligase XIAP (Homo sapiens) (P98170 whole entry, looked up): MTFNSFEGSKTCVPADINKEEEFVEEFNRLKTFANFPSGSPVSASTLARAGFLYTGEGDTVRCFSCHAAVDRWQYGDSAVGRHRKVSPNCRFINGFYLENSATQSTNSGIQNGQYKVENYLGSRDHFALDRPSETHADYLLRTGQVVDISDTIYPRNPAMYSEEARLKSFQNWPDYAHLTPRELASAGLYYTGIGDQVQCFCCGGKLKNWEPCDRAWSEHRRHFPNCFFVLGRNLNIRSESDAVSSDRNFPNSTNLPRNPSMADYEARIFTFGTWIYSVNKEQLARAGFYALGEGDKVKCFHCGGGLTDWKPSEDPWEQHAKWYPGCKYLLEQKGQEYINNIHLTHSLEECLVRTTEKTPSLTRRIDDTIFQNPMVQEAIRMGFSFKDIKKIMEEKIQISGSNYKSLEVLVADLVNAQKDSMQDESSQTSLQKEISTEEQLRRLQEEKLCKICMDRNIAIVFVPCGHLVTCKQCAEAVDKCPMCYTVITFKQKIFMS

C=CC[C@@]1(C(=O)N2CCOCC2)N=C(c2ccc(OCCCO)cc2)O[C@@H]1c1ccccc1CN=[N+]=[N-]
z-score [1]: 1.42 | z-score [2]: 0.563 | z-score [3]: 1.09 | z-score [4]: -0.909 | z-score [5]: -0.697 | z-score [6]: 1.97 | z-score [7]: -0.212 (inactive) | z-score [8]: -0.838 | z-score [9]: -0.845 | z-score [10]: 0.278 (inactive) | z-score [11]: 0.0491 | z-score [12]: 0.0155 (inactive) | z-score [13]: 0.118 (inactive) | composite z-score [14]: 0.159 (inactive) | z-score [15]: 0.137 (inactive) | z-score [16]: -0.109 (inactive) | z-score [17]: -0.0245 (inactive) | z-score [18]: 0.443 (inactive) | z-score [19]: -0.052 | composite z-score [20]: 0.184

CC(C)C(=C=CC[C@H](O)c1ccc(OCCO)cc1)C[C@H](O)c1ccccn1
z-score [1]: 1.84 | z-score [2]: -0.245 | z-score [3]: 1.34 | z-score [4]: -1.86 | z-score [5]: -0.121 | z-score [6]: 0.421 | z-score [7]: -0.0235 (inactive) | z-score [8]: -0.479 | z-score [9]: -0.5 | z-score [10]: 1.15 (inactive) | z-score [11]: 0.748 | z-score [12]: -1.7 (inactive) | z-score [13]: 0.143 (inactive) | composite z-score [14]: -0.575 (inactive) | z-score [15]: 0.379 (inactive) | z-score [16]: 0.673 (inactive) | z-score [17]: 1.37 (inactive) | z-score [18]: 0.879 (inactive) | z-score [19]: 0.986 | composite z-score [20]: 0.244

COCCOC(=O)N1C(=O)[C@@]2(c3cc(C#Cc4ccc(OC)cc4)ccc31)[C@H](c1ccc(O)cc1)N1[C@H](c3ccccc3)[C@H](c3ccccc3)OC(=O)[C@H]1[C@@H]2C(=O)N1CCCCCCC1
z-score [1]: 0.403 | z-score [2]: 0.703 | z-score [3]: -0.261 | z-score [4]: -1.08 | z-score [5]: -1.29 | z-score [6]: -0.902 | z-score [7]: 1.18 (inactive) | z-score [8]: -0.464 | z-score [9]: -0.414 | z-score [10]: -0.0155 (inactive) | z-score [11]: -0.113 | z-score [12]: 0.603 (inactive) | z-score [13]: -0.431 (inactive) | composite z-score [14]: -0.15 (inactive) | z-score [15]: 0.213 (inactive) | z-score [16]: 0.266 (inactive) | z-score [17]: -0.551 (inactive) | z-score [18]: -0.341 (inactive) | z-score [19]: -0.332 | composite z-score [20]: -0.158

[N-]=[N+]=Nc1ccccc1[C@H]1OC(c2ccc(OCCCO)cc2)=N[C@@]1(CCS(=O)(=O)c1ccccc1)C(=O)NCCN1CCOCC1
z-score [1]: 0.101 | z-score [2]: -0.223 | z-score [3]: 0.0355 | z-score [4]: -0.387 | z-score [5]: -0.161 | z-score [6]: 0.816 | z-score [7]: -0.374 (inactive) | z-score [8]: 0.184 | z-score [9]: -0.691 | z-score [10]: 1.22 (inactive) | z-score [11]: 0.3 | z-score [12]: -0.378 (inactive) | z-score [13]: 0.131 (inactive) | composite z-score [14]: 0.467 (inactive) | z-score [15]: 0.537 (inactive) | z-score [16]: 0.0557 (inactive) | z-score [17]: -0.259 (inactive) | z-score [18]: -0.264 (inactive) | z-score [19]: 0.291 | composite z-score [20]: 0.177

CC(CO)N1C(=O)[C@@H]2[C@H]3C(=O)OCC=C[C@H]3OC23C=CCN(C(C)(C)C)C(=O)[C@@H]13 (stereo not given in full)
z-score [1]: -0.0702 | z-score [2]: -0.643 | z-score [3]: -0.711 | z-score [4]: 1.08 | z-score [5]: 0.0608 | z-score [6]: -0.936 | z-score [7]: -0.172 (inactive) | z-score [8]: 0.127 | z-score [9]: 0.0965 | z-score [10]: -0.289 (inactive) | z-score [11]: 0.0792 | z-score [12]: 0.0031 (inactive) | z-score [13]: -0.555 (inactive) | composite z-score [14]: -1.08 (inactive) | z-score [15]: -0.401 (inactive) | z-score [16]: -0.505 (inactive) | z-score [17]: -0.554 (inactive) | z-score [18]: -0.762 (inactive) | z-score [19]: -0.794 | composite z-score [20]: 0.252

CCCCN1CC=CC23O[C@@H]4/C=C\CCC(C)OC(=O)C4[C@H]2C(=O)N(C(CO)C(C)C)[C@@H]3C1=O (stereo not given in full)
z-score [1]: 0.0282 | z-score [2]: -0.21 | z-score [3]: 0.519 | z-score [4]: 1.61 | z-score [5]: -0.773 | z-score [6]: -0.403 | z-score [7]: -1.27 (inactive) | z-score [8]: 0.0795 | z-score [9]: -0.676 | z-score [10]: -0.0227 (inactive) | z-score [11]: 0.229 | z-score [12]: 0.844 (inactive) | z-score [13]: 0.382 (inactive) | composite z-score [14]: -1.29 (inactive) | z-score [15]: 0.991 (inactive) | z-score [16]: 0.164 (inactive) | z-score [17]: 0.375 (inactive) | z-score [18]: 0.156 (inactive) | z-score [19]: -0.0048 | composite z-score [20]: 0.48

Cc1ccc(S[C@]2(C(=O)NCC(F)(F)F)CC(=O)N(Cc3ccccc3C(F)(F)F)[C@@H]2c2ccc(CO)cc2I)cc1
z-score [1]: 1.45 | z-score [2]: -0.438 | z-score [3]: 0.707 | z-score [4]: -1.56 | z-score [5]: -1.71 | z-score [6]: 0.16 | z-score [7]: 0.0898 (inactive) | z-score [8]: -0.597 | z-score [9]: -2.22 | z-score [10]: 0.328 (inactive) | z-score [11]: 0.719 | z-score [12]: -3.66 (inactive) | z-score [13]: -2.62 (inactive) | composite z-score [14]: 0.196 (inactive) | z-score [15]: -0.0623 (inactive) | z-score [16]: -1.21 (inactive) | z-score [17]: 0.506 (inactive) | z-score [18]: 1.21 (inactive) | z-score [19]: -1.15 | composite z-score [20]: 0.531

CCOC(=O)C[C@H]1[C@H](OC(=O)c2ccccc2-c2ccccc2)[C@@H](NC(=O)c2ccc(-c3ccccc3)cc2)c2cc(OCCCO)ccc2N1C(=O)c1ccc2ccccc2n1
z-score [1]: -0.137 | z-score [2]: -0.163 | z-score [3]: 0.336 | z-score [4]: 0.402 | z-score [5]: -0.485 | z-score [6]: -0.149 | z-score [7]: 1.18 (inactive) | z-score [8]: 0.0491 | z-score [9]: -0.63 | z-score [10]: 0.524 (inactive) | z-score [11]: -0.0523 | z-score [12]: 0.662 (inactive) | z-score [13]: 0.128 (inactive) | composite z-score [14]: -0.0558 (inactive) | z-score [15]: 0.318 (inactive) | z-score [16]: 0.752 (inactive) | z-score [17]: -0.447 (inactive) | z-score [18]: -0.0565 (inactive) | z-score [19]: 0.636 | composite z-score [20]: 0.0891
